Compound activity from PubChem.
The list is not random: actives were taken first. Their share in the collection is about 2.3%.
BCLXL inh: inhibitors of human Bcl-xL, primary screen, biochemical, fluorescence polarization, HTS | Bcl-2-like protein 1 (Homo sapiens), Q07817 | GST-Bcl-xL / FITC-Bim BH3 peptide fluorescence polarization | inhibition, % at 10.9 µM | 320,000 compounds, 0.7% hits | AID 2129, 2009;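 active means inhibition above the mean of all tested compounds plus 3 SD, cutoff set per campaign, cut at about 30% in these data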;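 further: 0% = DMSO wells and 100% = unlabeled Bim-BH3 peptide competitor; inhibitors lower millipolarization by displacing the labeled peptide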
Target sequence (Q07817 whole entry, looked up): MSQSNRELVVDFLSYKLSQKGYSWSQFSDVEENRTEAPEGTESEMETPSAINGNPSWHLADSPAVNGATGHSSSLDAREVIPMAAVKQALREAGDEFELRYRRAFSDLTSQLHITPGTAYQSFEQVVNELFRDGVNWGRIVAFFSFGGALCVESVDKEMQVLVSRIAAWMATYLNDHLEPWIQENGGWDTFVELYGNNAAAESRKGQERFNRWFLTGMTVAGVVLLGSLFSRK
MCL1-BIM inh: inhibitors of MCL1 binding to BIM-BH3, primary screen, biochemical, fluorescence polarization. Induced myeloid leukemia cell differentiation protein Mcl-1 (Homo sapiens), Q07820. GST-MCL1 / FITC-Bim-BH3 fluorescence polarization. inhibition, % at 10.9 µM. AID 2057, 2009. 320,000 compounds, 0.68% hits;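 active means inhibition above the mean inhibition of all tested compounds plus 3 SD, set per campaign, cut at about 40% in these data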;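 further: 0% = DMSO wells and 100% = unlabeled Bim-BH3 peptide control; higher means more loss of mP so more displacement of Bim peptide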
Mcl1 Noxa PPI: Mcl-1/Noxa binding inhibitors, primary screen, biochemical, TR-FRET, 1536-well; Induced myeloid leukemia cell differentiation protein Mcl-1 (Homo sapiens), Q07820; TR-FRET Mcl-1/Noxa peptide binding, 2 h; inhibition, % at 21.7 µM; 220,000 compounds, 1.5% hits; AID 1022, 2008;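 active means compounds that cut the protein-peptide binding signal by more than 50% relative to plate controls in a single-dose test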;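 further: His-tagged Mcl-1 with rhodamine Noxa BH3 peptide and terbium anti-His antibody; 0% = Mcl-1 plus Noxa peptide wells and 100% = peptide-only wells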
Mcl1-Bid inh: Mcl-1/Bid binding inhibitors, primary screen, biochemical, TR-FRET, 1536-well; 220,000 compounds, 0.97% hits; inhibition, % at 21.7 µM; TR-FRET Mcl-1/Bid-Dy647 peptide binding; AID 1021, 2008;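 active means compounds that cut the binding signal by more than half at the single screening dose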;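 further: His-tagged Mcl-1 with europium anti-His antibody binding Bid BH3 peptide; 0% = Mcl-1 plus peptide wells and 100% = peptide-only wells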
GLD-1 RNA inh: GLD-1/TGE RNA complex disruptors, primary screen, biochemical, fluorescence polarization; inhibition, % at 5.96 µM; 320,000 compounds, 0.44% hits; Female germline-specific tumor suppressor gld-1 (Caenorhabditis elegans), Q17339; purified GLD-1 + fluorescein TGE RNA;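 active means percent inhibition above a per-plate cutoff, the plate mean of test compounds plus 3 SD, cut at about 30% in these data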;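 further: 0% = DMSO wells with GLD-1 and probe and 100% = wells lacking GLD-1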
Target sequence (Q17339 whole entry, looked up): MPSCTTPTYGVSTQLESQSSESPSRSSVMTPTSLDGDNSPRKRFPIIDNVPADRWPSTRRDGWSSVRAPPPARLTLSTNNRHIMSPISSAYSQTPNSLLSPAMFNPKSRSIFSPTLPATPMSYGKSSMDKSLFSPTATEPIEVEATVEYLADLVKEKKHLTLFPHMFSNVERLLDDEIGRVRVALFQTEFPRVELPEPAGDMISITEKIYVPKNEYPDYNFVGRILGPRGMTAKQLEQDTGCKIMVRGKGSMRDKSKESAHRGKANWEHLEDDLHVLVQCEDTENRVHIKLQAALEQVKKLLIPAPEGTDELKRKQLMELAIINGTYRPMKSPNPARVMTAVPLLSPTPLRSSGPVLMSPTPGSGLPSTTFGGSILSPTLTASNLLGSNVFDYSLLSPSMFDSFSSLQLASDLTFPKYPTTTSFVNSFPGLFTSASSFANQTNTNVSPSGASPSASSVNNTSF
Mcl-1 Bim block: inhibitors of Bim peptide binding to Mcl-1, primary screen, biochemical, bead-based flow cytometry, multiplex | Induced myeloid leukemia cell differentiation protein Mcl-1 (Homo sapiens), Q07820 | AID 1009, 2008 | Bim peptide-Mcl-1 binding | inhibition, % at 10 µM | 190,000 compounds, 0.1% hits; in the data active means inhibition above about 40%;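 further: 0% = no compound tracer wells and 100% = peptide blocker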
Active calls of the source: *.

Screening CCN1C(=O)S/C(=C\c2ccc(N3CCOCC3)cc2C)C1=O returned BCLXL inh -5, MCL1-BIM inh -12, Mcl1 Noxa PPI -3, Mcl1-Bid inh -10, GLD-1 RNA inh -51 and Mcl-1 Bim block -7.
Screening O=C(Nc1ccc2oc(=O)ccc2c1)c1cc2ccccc2o1 returned BCLXL inh 3, MCL1-BIM inh 1, Mcl1 Noxa PPI -5, Mcl1-Bid inh 14, GLD-1 RNA inh 1 and Mcl-1 Bim block -12.
COc1ccc(NC(=O)c2c(F)cccc2F)cc1S(=O)(=O)Nc1ccc(Br)cc1 was read as BCLXL inh -7, MCL1-BIM inh -6, Mcl1 Noxa PPI 6, Mcl1-Bid inh -13, GLD-1 RNA inh -1 and Mcl-1 Bim block 42*.
For O=C1CCC/C(=N\NC(=O)COc2ccc(Cl)cc2)C1 the results were BCLXL inh 6, MCL1-BIM inh 10, Mcl1 Noxa PPI 16, Mcl1-Bid inh -14, GLD-1 RNA inh 64* and Mcl-1 Bim block 0.
`CCC(=O)c1ccc(OCC(=O)OCC(=O)NCCCc2ccccc2)cc1` gave BCLXL inh -5, MCL1-BIM inh -5 and GLD-1 RNA inh 2.
Screening COC(=O)COc1ccc2c(c1)O/C(=C\c1ccco1)C2=O returned BCLXL inh 75*, MCL1-BIM inh 0 and GLD-1 RNA inh -4.
For O=C(N/N=C/C(Br)=C\c1ccccc1)c1ccco1 the results were BCLXL inh 1, MCL1-BIM inh -3, Mcl1 Noxa PPI 14, Mcl1-Bid inh 74* and GLD-1 RNA inh 0.
`COc1ccc(CN=C2NN=C(c3ccc(Cl)cc3)CS2)cc1` gave BCLXL inh 2, MCL1-BIM inh 1, Mcl1 Noxa PPI 58*, Mcl1-Bid inh -13, GLD-1 RNA inh -14 and Mcl-1 Bim block -1.
Screening O=C(CN1C(=O)C2C3C=CC(C3)C2C1=O)NCCN1CCCc2ccccc21 (stereo unspecified) returned BCLXL inh 24, MCL1-BIM inh 20, Mcl1 Noxa PPI 1, Mcl1-Bid inh -29, GLD-1 RNA inh 13 and Mcl-1 Bim block -4.
Screening Cc1ccc(N=Cc2c(O)ccc3ccccc23)cc1F returned BCLXL inh 1, MCL1-BIM inh 13, Mcl1 Noxa PPI 34, Mcl1-Bid inh -3, GLD-1 RNA inh 1 and Mcl-1 Bim block -2.
`Cc1cc(NC(=O)CSc2n[nH]c(-c3ccc(Cl)cc3Cl)n2)no1` gave BCLXL inh 3, MCL1-BIM inh 10 and GLD-1 RNA inh 0.
For COc1ccc(OC)c(-n2c(=S)[nH]c3cc(C(=O)N4CCN(c5ccccc5)CC4)ccc3c2=O)c1 the results were BCLXL inh 8, MCL1-BIM inh 6, Mcl1 Noxa PPI 8, Mcl1-Bid inh -61, GLD-1 RNA inh -4 and Mcl-1 Bim block 48*.
Screening CC1(OC(=O)C2CCCC2)C(=O)C=C2C=C(c3ccsc3)N(Cc3ccco3)C=C2C1=O (stereo unspecified) returned BCLXL inh 34*, MCL1-BIM inh 38, Mcl1 Noxa PPI 25, Mcl1-Bid inh -60 and GLD-1 RNA inh 12.
Screening CCN(CC)c1ccc(C=C2C(=O)OC(c3ccccc3)OC2=O)cc1 (stereo unspecified) returned BCLXL inh -6, MCL1-BIM inh -18, Mcl1 Noxa PPI 6, Mcl1-Bid inh -43, GLD-1 RNA inh -4 and Mcl-1 Bim block 0.
Screening CC1CN(C(=O)c2cccc(C(=O)N3CC(C)OC(C)C3)c2)CC(C)O1 (stereo unspecified) returned BCLXL inh 5, MCL1-BIM inh -5, Mcl1 Noxa PPI 13, Mcl1-Bid inh 97*, GLD-1 RNA inh -1 and Mcl-1 Bim block 2.
For COc1ccc(C(=O)/C=C/C(=O)N(CC(=O)NCCC(C)C)Cc2cccs2)c(O)c1 the results were Mcl1 Noxa PPI 66*, Mcl1-Bid inh 9 and Mcl-1 Bim block -5.
`CCN(CCNC(=O)CN1CCN(Cc2ccc(Cl)cc2)C1=O)c1ccccc1` gave BCLXL inh 2, MCL1-BIM inh 1, Mcl1 Noxa PPI -20, Mcl1-Bid inh 87*, GLD-1 RNA inh -11 and Mcl-1 Bim block 0.
Screening CCOC(=O)c1c(NC(=O)c2ccncc2)sc(C)c1C returned BCLXL inh 6, MCL1-BIM inh 12, Mcl1 Noxa PPI 11, Mcl1-Bid inh -3, GLD-1 RNA inh 2 and Mcl-1 Bim block 0.
Screening O=C1OCCN1C(=O)[C@H]1[C@H](c2ccc(F)cc2)C(c2ccc(F)cc2)=NN1c1ccccc1 returned BCLXL inh -9, MCL1-BIM inh -8, Mcl1 Noxa PPI -17, Mcl1-Bid inh 0, GLD-1 RNA inh -16 and Mcl-1 Bim block 60*.
CCN(CC)c1ccc(NC2=C(Cl)C(=O)c3ccccc3C2=O)cc1 was read as BCLXL inh 12, MCL1-BIM inh 11, Mcl1 Noxa PPI 89*, Mcl1-Bid inh 7, GLD-1 RNA inh 16 and Mcl-1 Bim block -2.
For CCn1c2ccccc2c2cc(NC(=O)CNCc3ccccc3OC)ccc21 the results were BCLXL inh 4, MCL1-BIM inh 2 and GLD-1 RNA inh 6.
Screening CCCCC(=O)Nc1ccc2oc(-c3cccnc3)nc2c1 returned BCLXL inh 7, MCL1-BIM inh 8, GLD-1 RNA inh 0 and Mcl-1 Bim block 4.
For Oc1nc(Nc2ccc(F)cc2)sc1/C=C1\C=Nc2ccccc21 the results were BCLXL inh -9, MCL1-BIM inh -11, Mcl1 Noxa PPI 102*, Mcl1-Bid inh 32 and GLD-1 RNA inh -31.
For COc1ccc(/C=N/n2c(N)nc(-c3ccccc3)c2-c2ccccc2)cc1 the results were BCLXL inh 2, MCL1-BIM inh 0, Mcl1 Noxa PPI 48, Mcl1-Bid inh 57*, GLD-1 RNA inh 1 and Mcl-1 Bim block -3.
For COc1ccc(-n2cc([N+](=O)[O-])c(=O)c3ccc(Cl)cc32)cc1 the results were BCLXL inh 7, MCL1-BIM inh -1 and GLD-1 RNA inh 3.
Screening CC(=O)Oc1c(Cl)cc(Cl)cc1/C=C/c1ccc2ccccc2n1 returned BCLXL inh 0, MCL1-BIM inh -6, Mcl1-Bid inh -29, GLD-1 RNA inh 0 and Mcl-1 Bim block -2.
`O=[N+]([O-])c1ccccc1-c1ccc(/C=N/n2cnnc2)o1` gave BCLXL inh 8, MCL1-BIM inh 14, Mcl1 Noxa PPI 18, Mcl1-Bid inh -31, GLD-1 RNA inh -2 and Mcl-1 Bim block -2.
